# Results reported in ChEMBL document CHEMBL3988442, “University of Dundee, Small-Polar-MMV Screening Library” (2021).
# About 13,000 (27%) of roughly 48,000 compounds showed an effect of 50% or more. This is one part of the list.
# System: Wolbachia pipientis
# Experiment: Anti-Wolbachia Cell-Based Screen
# Assay type: functional
# Design: scale not given: in the data most compounds retested in dose-response had high values
# Details: 5 µM
row,SMILES,Percent Effect
1,Cc1noc(CCCC(=O)N2CCCCC2c2nccs2)n1 (stereo not drawn),4.452%
2,CCCn1nnnc1CSc1nccn1Cc1ccccn1,-4.795%
3,Cc1cnn(CC2CCCN2c2ccc(C#N)cn2)c1 (stereo not drawn),16.4%
4,COCCCn1nnc(C2(NC(=O)c3ccccc3)CCCC2)n1,-42.57%
5,Cc1cc(NC(=O)CNC(C)(C)c2nc(C)c(C)s2)no1,-14.55%
6,CC(O)CN1CCN(C(=O)c2ccc(N(C)C)nc2)CC1 (stereo not drawn),3.143%
7,Cn1ccc(C(=O)NC2CCC23CCN(Cc2cnn(C)c2)CC3)c1.O=C(O)C(F)(F)F (stereo not drawn),118.5%
8,O=C1CC(N(C(=O)c2ccc(-n3cccc3)cc2)C2CC2)C(=O)N1 (stereo not drawn),-5.765%
9,Cc1cc(C#N)ccc1S(=O)(=O)NCc1cnc(N(C)C)n1C,-10.13%
10,COc1ccc(C(=O)N2CC[C@@H]3[C@H](CC2)N(C)CCS3(=O)=O)cc1.O=C(O)C(F)(F)F,3.653%
11,COC(=O)N1CCC(NC(=O)Cn2cc(C)c3ccccc32)CC1,-17.34%
12,CC(=O)NCc1nnn2c1CN(c1ncc(C)cn1)CCC2,101.7%
13,Cc1nn(C)c(Cl)c1S(=O)(=O)N(CC(N)=O)CC(C)C,-2.815%
14,Cc1cc(C)n(C2CN(CC(=O)NCC(C)(C)N3CCOCC3)C2)n1,4.363%
15,CC(C)Nc1ccc(-c2ccnc3c2ccn3C)nn1,-2.658%
16,CC(=O)N1CCCC1c1nc(C)cc(-c2ccc(F)cc2)n1 (stereo not drawn),79.53%
17,c1cc(-c2nccn2CCc2nc3c(s2)CCC3)ccn1,7.441%
18,Cc1ccc(N2CC[C@H](OCC3CC3)[C@@H]2Cc2cccnc2)nn1.O=C(O)C(F)(F)F,91.78%
19,CCOc1ccccc1C(CC(=O)Nc1ccccc1)NC(C)=O (stereo not drawn),-7%

row,SMILES,Percent Effect
1,CC1c2ncc(CNC(=O)C3CC3)n2CCN1Cc1ccncc1.O=C(O)C(F)(F)F.O=C(O)C(F)(F)F (stereo not drawn),104.7%
2,Cc1ccc(NCc2ccc(C#N)cc2)c(CN(C)C)c1,-4.346%
3,Cc1ccc(N2CCN(c3ccccc3C)CC2C)nn1 (stereo not drawn),-2.059%
4,Cc1ccc(C(=O)N2CCC3(CC(N(C)c4ccncn4)C3)C2)cn1 (stereo not drawn),100.9%
5,O=C(Cc1csc(-c2ccccc2F)n1)NCc1ccc(C(=O)O)cc1,91.75%
6,CCCS(=O)(=O)N1C[C@@H]2CN(Cc3cnn(C)c3)CCO[C@@H]2C1.O=C(O)C(F)(F)F,-20.93%
7,CNC[C@H]1CC[C@H](c2cc(CN(C)C(=O)c3cnccn3)n(C)n2)CC1.Cl,49.34%
8,CS(=O)(=O)N1CCOC(CNC(=O)c2cccc(C#N)c2)C1 (stereo not drawn),-22.73%
9,CC(C)C[C@H](N)COc1cccc(F)c1Oc1ccccc1,86.38%
10,COc1ccccc1C(=O)N1CCN(CCc2scnc2C)CC1,-5.378%
11,CCc1nn2c(=N)c(C#N)n[nH]c2c1-c1ccc(OC)cc1,103%
12,Cc1noc(C)c1C(=O)N1CCC2(CC1)CC(Oc1ccccc1)CO2 (stereo not drawn),-6.513%
13,O=C(c1cn(-c2ccc(C(F)(F)F)cn2)nn1)N1CCCCCC1,-5.295%
14,Cc1cc(C(=O)N(C)C2CCS(=O)(=O)C2)c2ccc(F)cc2n1 (stereo not drawn),-24.13%
15,COc1ccc(CN2CCCC(Cn3nc(C)nc3C)C2)cc1F (stereo not drawn),-3.884%
16,CC(C)(C)c1cc(C[C@H]2CNCC[C@H]2CC(=O)N2CCCCC2)no1,3.52%
17,CCN1CC(CN(C)Cc2nc(-c3ccc(C)o3)oc2C)CC1=O (stereo not drawn),106.5%
18,CN(C)C(=O)c1cccc(CCNS(=O)(=O)c2ccccc2)c1,19.97%
19,CCN(CC)C(=O)[C@@H]1C[C@H](n2cc(-c3cccc(OC)c3)nn2)CN1,-3.277%
